Inconclusive results are not listed. Unmarked numbers belong to inactive results. Calls of active or inactive are those of the source. Calls come from the whole dose curve; as a rule, active = well fitted curve in the direction sought with a large enough effect; inconclusive = small, poorly fitted or top-dose-only effect, or another doubt; inactive = no such curve, though single readings can be large or run the other way.
test system: NanoLuc luciferase (engineered Oplophorus gracilirostris luciferase); assay: Confirmatory Nanoluciferase (NLuc) qHTS assay for identification of artifact compounds.; for activity change, negative = inhibition: % of control where 0% means no effect; conditions: secreted NLuc in S16 cell medium, luminescence, 5 min; series mostly up to 39 µM; activity change, negative = inhibition: at the top concentration
Summary of the method: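 Conditioned medium from NLuc-expressing S16 cells (diluted 1:55) was incubated with compounds for 15 min at room temperature. Nano-Glo substrate (1:100) was then added, and luminescence was read after 5 min.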
Potency is the fitted concentration of half-maximal effect.

Structure (SMILES)	activity change, negative = inhibition	Potency
CCC1Oc2ccccc2N(CC(=O)NCc2ccc(C)cc2)C1=O (centres undefined)	-14.7%	–
CC(C)(O)C1CC[C@@]2(C)C3CCC4[C@@]5(C)CCCC(C)(C)C5C(O)C[C@]4(C)[C@]3(C)CC[C@@H]12 (some centres undefined)	0.282%	–
O=C(NCCC1=CCCCC1)c1ccc2c(c1)N(Cc1cccc(Cl)c1)C(=O)c1ccccc1S2=O (centres undefined)	-2.54%	–
Cc1nc2nc(CNC(=O)OC(C)(C)C)nn2c(C)c1CCC(=O)NCc1ccccc1Cl	4.97%	–
Cc1ccc(C)c(N2CCN(C(=O)c3ccc(Nc4nc5ccccc5n5nnnc45)cc3)CC2)c1	-2.99%	–
COc1ccc(-c2noc(N3CCC(C(=O)N4CCN(c5cccc(C)c5C)CC4)CC3)n2)cc1	-5.97%	–
CC(C)[C@@H](C)/C=C/[C@@H](C)[C@H]1CC[C@H]2/C(=C/C=C3\C[C@@H](O)CC[C@@H]3C)CCC[C@]12C	-8.1%	–
CCOC(=O)c1cccc(NC(=O)c2ccc3snnc3c2)c1	-2.68%	–
CC1CCN(c2ccc(-c3cccc(NS(=O)(=O)c4ccc(F)cc4F)c3)nn2)CC1	-3.08%	–
CCOC(=O)N1CCN(S(=O)(=O)N2CCCC(C(=O)NCc3cc(OC)ccc3OC)C2)CC1 (centres undefined)	-22.6%	–
Cc1ccc(NC(=O)Cn2c(=O)n(CCC(=O)NCCc3ccccc3)c(=O)c3ccccc32)cc1	-10.7%	–
N#C/C(=C\c1ccc(-c2cc(Cl)ccc2Cl)o1)C(=O)Nc1ccccc1C(=O)O	–	12.2 µM (active)
COC(=O)C1=CO[C@@H](O[C@@H]2O[C@H](CO)[C@@H](O)[C@H](O)[C@H]2O)C2C(CO)=CCC12 (some centres undefined)	-0.305%	–
Cc1ccc(NC(=O)c2nc(-c3ccncc3)no2)c(Cl)c1	4.6%	–

Source: PubChem BioAssay AID1845224 (National Center for Advancing Translational Sciences (NCATS), 2023)
